Laboratory results as given in PubChem BioAssay (Tox21).
Values joined by “and” are separate entries in the source; they are usually repeats but may differ in a detail not shown here. Identical values can stand only once. Results filed as inconclusive are left out. The source holds several records for some structures; these can differ, active in one and inactive in another. Active and inactive are the calls of the source. Unless noted, calls follow the shape of the dose curve; as a rule, active = well fitted curve in the direction sought with a large enough effect in the repeat runs; inconclusive = weak or mixed curves; inactive = no such curve, though single readings can be large; an effect the other way counts as inactive or inconclusive.

Tests used:
[1] = A CellTox Green Cytotoxicity Assay to monitor cytotoxicity in HepG2 cells - 8 hour (AID 1224890); also: nearly all actives have a fitted effect of over 45% in size
Procedure, shortened: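 HepG2 cells, 600/well, preincubated 5 h with CellTox Green dye, then exposed to Tox21 compounds in DMSO at 37 C for up to 40 h. Dead-cell DNA fluorescence read at the indicated time point.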

[2] = qHTS assay to identify small molecule antagonists of the estrogen receptor alpha (ER-alpha) signaling pathway using the BG1 cell line in the presence of 0.1 nM 17-beta-estradiol - cell viability counter screen (AID 1259241); also: nearly all actives have a fitted effect of over 40% in size
Procedure, shortened: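 Cytotoxicity counter-screen: live-cell protease activity measured by fluorescence (30 min reagent step) in the same wells. Cells were VM7Luc4E2 with endogenous ER-alpha and ERE-driven luciferase, treated 22 hr at 37C alongside 0.1 nM 17beta-estradiol final.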

[3] = qHTS assay to identify small molecule antagonists of the androgen receptor (AR) signaling pathway using the MDA cell line in the presence of 0.5 nM R1881 - cell viability counter screen (AID 1259242); also: nearly all actives have a fitted effect of over 45% in size
Procedure, shortened: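 MDA-kb2 cells (MMTV-luciferase, AR/GR responsive) were treated with compounds plus 0.5 nM R1881 (final) for 16 hr at 37C, 0% CO2. Viability was then read in the same wells as live-cell protease fluorescence (CellTiter-Fluor, 30 min).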

[4] = qHTS assay to identify small molecule HDAC inhibitors (AID 1259364); also: top concentration of the series differs between compounds; nearly all actives have a fitted effect of over 45% in size
Procedure, shortened: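 Wild-type HCT-116 cells, plated overnight at 37 C, exposed to compounds 2 hr at 37 C; luminogenic HDAC-Glo substrate then added 30 min at room temperature. Luminescence reports relative endogenous class I/II HDAC activity.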

[5] = qHTS assay to identify small molecule HDAC inhibitors - cell viability counter screen (AID 1259365); also: series mostly up to about 92 µM; nearly all actives have a fitted effect of over 50% in size
Procedure, shortened: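 CellTiter-Glo luminescence (30 min, room temperature) reported viability after a 2 h compound exposure at 37 C. Cells: wild-type HCT-116, 1,500 per well, seeded the night before.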

[6] = qHTS assay to identify small molecule agonists of the sonic hedgehog signaling (Shh) pathway - cell viability counter screen (AID 1259366); also: nearly all actives have a fitted effect of over 50% in size
Procedure, shortened: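 Cytotoxicity counter screen: CellTiter-Fluor reagent added after 23 h compound exposure, then 1 h at 37C and fluorescence read. Cells were 3T3 Gli1-Luc, seeded 2,000 per well and dosed 4 h post-plating.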

[7] = qHTS assay to identify small molecule antagonists of the sonic hedgehog signaling (Shh) pathway - cell viability counter screen (AID 1259367); also: nearly all actives have a fitted effect of over 55% in size
Procedure, shortened: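 NIH/3T3-derived Gli1-Luc reporter cells (2,000 per well) rested 4 hr at 37 C, then received DMSO compounds plus conditioned medium. After 23 hr of treatment, CellTiter-Fluor was added for 1 hr at 37C and fluorescence read.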

[8] = qHTS assay to identify small molecule agonists of the sonic hedgehog signaling (Shh) pathway (AID 1259368; calls by dose curve;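 also: NIH/3T3-derived 3T3Gli1-Luc cells carrying a stable Gli1-driven firefly luciferase reporter; series mostly up to about 92 µM; nearly all actives have a fitted effect of over 15% in size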)
Procedure, shortened: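 NIH/3T3-derived 3T3Gli1-Luc cells with stably integrated Gli1-driven firefly luciferase, 2,000 cells/well, compounds added after 4 hr. Incubated 24 hr at 37C, 5% CO2; luminescence read after 30 min with luciferase reagent at room temperature.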

[9] = qHTS assay to identify small molecule antagonists of the sonic hedgehog signaling (Shh) pathway (AID 1259369; calls by dose curve; also: nearly all actives have a fitted effect of over 45% in size; also: potency is read from the fitted curve at half-maximal effect)
Procedure, shortened: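 NIH/3T3-derived Gli1-Luc reporter cells plated 4 h, dosed with compound, then stimulated with conditioned medium for 24 h at 37 C. Firefly luciferase luminescence read after 30 min with detection reagent at room temperature.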

[10] = qHTS assay to identify small molecule agonists of the androgen receptor (AR) signaling pathway in the presence of an antagonist - cell viability counter screen (AID 1259379);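 also: MDA-kb2 human breast cancer cells carrying an MMTV luciferase reporter; series mostly up to about 92 µM; nearly all actives have a fitted effect of over 25% in size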
Procedure, shortened: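 MDA-kb2 cells (MMTV-luciferase, AR/GR), 3,000/well, 5 h attachment, then 3.0 µM nilutamide (final) and compounds at 15 concentrations. Viability by CellTiter-Fluor fluorescence after 16 h at 37 °C, 0% CO2, in the reporter wells.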

[11] = qHTS assay to identify small molecule agonists of the estrogen receptor beta (ER-beta) signaling pathway - cell viability counter screen (AID 1259380); also: nearly all actives have a fitted effect of over 30% in size; also: potency is read from the fitted curve at half-maximal effect
Procedure, shortened: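 ER-beta-UAS-bla HEK293T cells in medium with 2% charcoal-stripped FBS, pre-incubated 6 hr, then treated 16 hr at 37C. Cytotoxicity read in the same wells by CellTiter-Glo luminescence after 30 min at room temperature.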

[12] = qHTS assay to identify small molecule antagonists of the estrogen receptor beta (ER-beta) signaling pathway - cell viability counter screen (AID 1259382); also: series mostly up to about 92 µM; nearly all actives have a fitted effect of over 55% in size
Procedure, shortened: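 ER-beta-UAS-bla HEK293T cells in 2% charcoal-stripped FBS medium, treated with compound plus 1 nM 17-beta-estradiol for 16 h at 37C. Viability read by CellTiter-Glo luminescence after 30 min at room temperature in the same wells.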

[13] = target: Androgen receptor (Homo sapiens) (UniProt P10275); test: qHTS assay to identify small molecule antagonists of the androgen receptor (AR) signaling pathway using the MDA cell line in the presence of 0.5 nM R1881 (AID 1259243); also: nearly all actives have a fitted effect of over 50% in size
Chain of Androgen receptor (Homo sapiens) (P10275 whole entry, looked up): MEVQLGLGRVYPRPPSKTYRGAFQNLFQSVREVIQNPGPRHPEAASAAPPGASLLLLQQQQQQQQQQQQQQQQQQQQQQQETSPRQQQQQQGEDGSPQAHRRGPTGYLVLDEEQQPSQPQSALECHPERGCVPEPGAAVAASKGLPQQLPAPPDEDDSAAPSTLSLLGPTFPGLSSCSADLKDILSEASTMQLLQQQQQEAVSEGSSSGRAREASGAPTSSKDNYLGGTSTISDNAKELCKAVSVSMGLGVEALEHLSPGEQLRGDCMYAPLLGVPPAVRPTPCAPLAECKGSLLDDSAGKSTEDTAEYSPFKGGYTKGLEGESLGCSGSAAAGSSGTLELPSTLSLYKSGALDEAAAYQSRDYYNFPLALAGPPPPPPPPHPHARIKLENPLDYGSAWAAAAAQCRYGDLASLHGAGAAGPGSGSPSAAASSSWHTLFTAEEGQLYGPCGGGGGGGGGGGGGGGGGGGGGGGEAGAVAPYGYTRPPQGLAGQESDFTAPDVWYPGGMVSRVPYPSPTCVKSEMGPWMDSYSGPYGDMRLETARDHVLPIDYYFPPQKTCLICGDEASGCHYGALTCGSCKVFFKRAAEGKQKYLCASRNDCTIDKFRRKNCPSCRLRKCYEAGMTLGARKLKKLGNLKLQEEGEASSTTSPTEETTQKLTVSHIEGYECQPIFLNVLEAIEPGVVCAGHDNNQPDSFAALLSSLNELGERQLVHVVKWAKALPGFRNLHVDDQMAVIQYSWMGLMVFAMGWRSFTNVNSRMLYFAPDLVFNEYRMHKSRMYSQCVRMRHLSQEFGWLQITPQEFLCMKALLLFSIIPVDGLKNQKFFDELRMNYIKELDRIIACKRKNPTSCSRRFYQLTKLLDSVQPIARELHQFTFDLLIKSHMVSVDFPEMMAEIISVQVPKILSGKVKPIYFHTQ
Procedure, shortened: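 MDA-kb2 cells (MMTV-luciferase, responsive to AR and GR) at 3,000/well, rested 5 h at 37C, 0% CO2, then given compounds plus 0.5 nM R1881 (final) for 16 hr. Luciferase read with ONE-Glo after 30 min at room temperature.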

[14] = target: Estrogen receptor (Homo sapiens) (UniProt P03372); test: qHTS assay to identify small molecule antagonists of the estrogen receptor alpha (ER-alpha) signaling pathway using the BG1 cell line in the presence of 0.1 nM 17-beta-estradiol (AID 1259244); also: nearly all actives have a fitted effect of over 50% in size
Chain of Estrogen receptor (Homo sapiens) (P03372 whole entry, looked up): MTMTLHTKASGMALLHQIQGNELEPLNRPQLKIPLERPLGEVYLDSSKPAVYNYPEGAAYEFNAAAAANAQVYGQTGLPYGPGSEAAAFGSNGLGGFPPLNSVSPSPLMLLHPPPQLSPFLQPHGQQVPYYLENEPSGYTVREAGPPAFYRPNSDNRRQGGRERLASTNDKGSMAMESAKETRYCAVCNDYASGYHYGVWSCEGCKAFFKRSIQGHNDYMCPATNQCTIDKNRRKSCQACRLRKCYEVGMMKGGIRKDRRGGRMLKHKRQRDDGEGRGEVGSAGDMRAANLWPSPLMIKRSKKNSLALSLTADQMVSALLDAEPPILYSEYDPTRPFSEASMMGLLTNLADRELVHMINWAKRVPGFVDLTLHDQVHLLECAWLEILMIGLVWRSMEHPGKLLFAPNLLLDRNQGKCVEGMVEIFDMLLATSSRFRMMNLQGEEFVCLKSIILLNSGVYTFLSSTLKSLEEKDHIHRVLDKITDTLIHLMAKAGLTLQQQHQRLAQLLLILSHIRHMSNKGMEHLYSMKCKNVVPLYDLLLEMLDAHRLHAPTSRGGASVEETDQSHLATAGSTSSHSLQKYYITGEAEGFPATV
Procedure, shortened: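 VM7Luc4E2 cells (endogenous full-length ER-alpha, 4×ERE-luciferase), kept 5 days in phenol red-free, charcoal-stripped FBS medium; 4,000 cells/well. Compounds added with 0.1 nM (final) 17beta-estradiol, 22 hr at 37C; luminescence read with ONE-Glo after 30 min.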

[15] = qHTS assay to identify small molecule phospholipidosis (PLD) inducers (AID 1259344; active = well fitted curve in the direction sought with a large enough effect; an effect the other way counts as inactive or inconclusive)
Procedure, shortened: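 HepG2 cells on collagen I, attached 4 h at 37 C, were co-treated with compound and LipidTOX Red dye for 24 h at 37 C, then fixed with paraformaldehyde plus Hoechst 33342 and imaged by high-content microscopy for phospholipid accumulation.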

[16] = target: Estrogen receptor beta (Homo sapiens) (UniProt Q92731); test: qHTS assay to identify small molecule agonists of the estrogen receptor beta (ER-beta) signaling pathway (AID 1259377; active = well fitted activation curve with a large enough effect in the signal ratio in the repeat runs, not every such curve was filed as active; the % refers to the signal ratio)
Chain of Estrogen receptor beta (Homo sapiens) (Q92731 whole entry, looked up): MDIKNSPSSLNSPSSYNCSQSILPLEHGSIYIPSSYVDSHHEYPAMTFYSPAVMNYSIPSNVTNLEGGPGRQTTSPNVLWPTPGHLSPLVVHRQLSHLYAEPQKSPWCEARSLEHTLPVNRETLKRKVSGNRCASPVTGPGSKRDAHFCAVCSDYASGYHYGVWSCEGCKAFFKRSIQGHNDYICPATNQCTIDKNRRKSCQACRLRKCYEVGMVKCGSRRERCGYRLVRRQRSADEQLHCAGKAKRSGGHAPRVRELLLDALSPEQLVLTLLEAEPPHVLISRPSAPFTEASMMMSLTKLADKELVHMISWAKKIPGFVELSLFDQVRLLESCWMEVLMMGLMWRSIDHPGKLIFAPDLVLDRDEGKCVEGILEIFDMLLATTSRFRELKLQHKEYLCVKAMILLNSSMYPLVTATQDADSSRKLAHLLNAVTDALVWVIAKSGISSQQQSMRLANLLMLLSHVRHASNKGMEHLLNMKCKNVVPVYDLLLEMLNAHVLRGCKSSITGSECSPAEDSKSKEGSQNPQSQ
Procedure, shortened: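 Ratiometric beta-lactamase FRET read-out came after 2 h substrate loading at room temperature. It followed 16 h compound treatment at 37C of GripTite HEK293T cells carrying a UAS-bla reporter, plated in 2% charcoal-stripped FBS medium.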

[17] = target: Estrogen receptor beta (Homo sapiens) (UniProt Q92731); test: qHTS assay to identify small molecule antagonists of the estrogen receptor beta (ER-beta) signaling pathway (AID 1259378; active = well fitted inhibition curve with a large enough effect in the signal ratio in the repeat runs, not every such curve was filed as active; the % refers to the signal ratio)
Procedure, shortened: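 ER-beta-UAS-bla HEK293T (GripTite) cells in 2% charcoal-stripped FBS medium were preincubated 6 hr at 37C, dosed with compound, then stimulated with 1 nM E2 (final) for 16 hr; beta-lactamase reporter read by B/G FRET fluorescence after 2 hr substrate loading.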

[18] = target: Androgen receptor (Homo sapiens) (UniProt P10275); test: qHTS assay to identify small molecule agonists of the androgen receptor (AR) signaling pathway in the presence of an antagonist (AID 1259381; calls by dose curve; also: nearly all actives have a fitted effect of over 15% in size)
Procedure, shortened: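 MDA-kb2 cells carrying MMTV-luciferase (AR/GR responsive), 3,000 cells/well, co-treated with 3.0 uM nilutamide final. Compounds at 15 concentrations, 16 hr at 37C without CO2. Luciferase luminescence read after 30 min with ONE-Glo.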

[19] = target: Estrogen receptor (Homo sapiens) (UniProt P03372); test: qHTS assay to identify small molecule agonists of the estrogen receptor alpha (ER-alpha) signaling pathway in the presence of an antagonist (AID 1259383; calls by dose curve; also: nearly all actives have a fitted effect of over 15% in size; also: potency is read from the fitted curve at half-maximal effect; as to activation: top concentration of the series differs between compounds)
Procedure, shortened: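 VM7Luc4E2 cells express endogenous full-length ER-alpha with an ERE-luciferase reporter and were hormone-deprived for 5 days. Compounds at 15 concentrations were added with 10.0nM ICI-182,780 for 22hr at 37C. Luminescence was read with ONE-Glo.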

[20] = qHTS assay to identify small molecule agonists or antagonists of the thyroid stimulating hormone receptor (TSHR) signaling pathway - wild type cell line counter screen (AID 1259384; calls by dose curve)
Procedure, shortened: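 Wild-type HEK293 cells were plated 18 h at 37 C/5% CO2, pin-dosed with compound plus Ro20-1724 medium, held 30 min at room temperature, then given cAMP-d2 and anti-cAMP-cryptate; fluorescence was read after 1 h. Fifteen concentrations, triplicate.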

Measured: Potency

C=CCc1ccc2c(c1)OCO2
not listed: [13] | [14] | [15] | [16] | [17] | [18] | [19] | [20]
inactive: all other assays above

CCCCCCCCOC(=O)c1ccccc1C(=O)OCCCCCCCC
not listed: [2]
inactive: all other assays above

Nc1ccc(-c2ccccc2)cc1
active: [19] 8.87 µM and 9.69 µM
17.7 µM (active) and inactive: [9]
not listed: [3] | [4] | [11] | [13] | [15] | [16] | [18]
inactive: all other assays above

CCC(CC)Nc1c([N+](=O)[O-])cc(C)c(C)c1[N+](=O)[O-]
active: [11] 61.1 µM
not listed: [3] | [13] | [14] | [15] | [17] | [18] | [19]
inactive: all other assays above
